Measurements taken from PubChem BioAssay (EPA / NIEHS).
Results filed as inconclusive are left out. The source made the active and inactive calls. How the source made its calls, unless noted: active means hit-call score of the fitted dose curve at least 0.9, where 1 is the maximum; inactive means score below 0.9.

system: not listed separately; assay: CCTE_Harrill_HTTr_Viability_DMEM_6hr: (Pilot) CCTE's 6-hour Cell Viability Assessment for the High-Throughput Transcriptomics (HTTr) Platform, in MCF-7 cells cultured in DMEM + 10% fetal bovine serum, Harrill Lab (AID 2283973)
Outline: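 Propidium iodide uptake imaged by high-content analysis after six hours of chemical treatment in an eight-concentration series. Cells: MCF-7 grown in DMEM with 10% fetal bovine serum; DMSO as baseline.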

| Compound | AC50 | outcome |
| --- | --- | --- |
| CCC(=C(c1ccc(O)cc1)c1ccc(OCCN(C)C)cc1)c1ccccc1 | 79 µM (active) | – |
| Cc1oc(-c2ccccc2)nc1CCOc1ccc(C[C@H](Nc2ccccc2C(=O)c2ccccc2)C(=O)O)cc1 | – | inactive |
| O=C(O)Cc1cc(I)c(Oc2cc(I)c(O)c(I)c2)c(I)c1 | – | inactive |

system: not listed separately; assay: CCTE_Harrill_HTTr_Viability_DMEM_12hr: (Pilot) CCTE's 12-hour Cell Viability Assessment for the High-Throughput Transcriptomics (HTTr) Platform, in MCF-7 cells cultured in DMEM + 10% fetal bovine serum, Harrill Lab (AID 2283974)
Outline: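 Propidium iodide dye exclusion imaged by high-content microscopy after 12 h chemical exposure (eight concentrations) of MCF-7 cells grown in DMEM plus 10% FBS; values fitted in both directions relative to DMSO.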

| Compound | AC50 | outcome |
| --- | --- | --- |
| CCC(=C(c1ccc(O)cc1)c1ccc(OCCN(C)C)cc1)c1ccccc1 | 63.6 µM (active) | – |
| Cc1oc(-c2ccccc2)nc1CCOc1ccc(C[C@H](Nc2ccccc2C(=O)c2ccccc2)C(=O)O)cc1 | – | inactive |
| O=C(O)Cc1cc(I)c(Oc2cc(I)c(O)c(I)c2)c(I)c1 | – | inactive |

system: not listed separately; assay: CCTE_Harrill_HTTr_Viability_DMEM_24hr: (Pilot) CCTE's 24-hour Cell Viability Assessment for the High-Throughput Transcriptomics (HTTr) Platform, in MCF-7 cells cultured in DMEM + 10% fetal bovine serum, Harrill Lab (AID 2283975)
Outline: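 Pilot study: propidium iodide dye exclusion, imaged by high content microscopy, after 24 h compound exposure (eight concentrations) in MCF-7 cultured in DMEM + 10% fetal bovine serum; DMSO served as negative control and baseline.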

| Compound | AC50 | outcome |
| --- | --- | --- |
| CCC(=C(c1ccc(O)cc1)c1ccc(OCCN(C)C)cc1)c1ccccc1 | 69.4 µM (active) | – |
| Cc1oc(-c2ccccc2)nc1CCOc1ccc(C[C@H](Nc2ccccc2C(=O)c2ccccc2)C(=O)O)cc1 | – | inactive |
| O=C(O)Cc1cc(I)c(Oc2cc(I)c(O)c(I)c2)c(I)c1 | – | inactive |

system: not listed separately; assay: CCTE_Harrill_HTTr_Viability_PRF_DMEM_6hr: (Pilot) CCTE's 6-hour Cell Viability Assessment for the High-Throughput Transcriptomics (HTTr) Platform, in MCF-7 cells cultured phenol red-free DMEM + 10% charcoal-stripped fetal bovine serum, Harrill Lab (AID 2283976)
Outline: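 Membrane integrity by high-content imaging of propidium iodide uptake, six hours after dosing with eight concentrations. Cells: MCF-7 grown in phenol red-free DMEM plus 10% charcoal-stripped serum; DMSO serves as baseline for bidirectional fits.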

| Compound | AC50 | outcome |
| --- | --- | --- |
| CCC(=C(c1ccc(O)cc1)c1ccc(OCCN(C)C)cc1)c1ccccc1 | 69.8 µM (active) | – |
| Cc1oc(-c2ccccc2)nc1CCOc1ccc(C[C@H](Nc2ccccc2C(=O)c2ccccc2)C(=O)O)cc1 | – | inactive |
| O=C(O)Cc1cc(I)c(Oc2cc(I)c(O)c(I)c2)c(I)c1 | – | inactive |

system: not listed separately; assay: CCTE_Harrill_HTTr_Viability_PRF_DMEM_12hr: (Pilot) CCTE's 12-hour Cell Viability Assessment for the High-Throughput Transcriptomics (HTTr) Platform, in MCF-7 cells cultured in phenol red-free DMEM + 10% charcoal-stripped fetal bovine serum, Harrill Lab (AID 2283977)
Outline: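 Membrane integrity was scored via propidium iodide dye exclusion imaging, fitted in both directions relative to DMSO. Compounds ran as eight-point dilutions for 12 hours on MCF-7 grown in phenol red-free DMEM plus 10% charcoal-stripped serum.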

| Compound | AC50 | outcome |
| --- | --- | --- |
| CCC(=C(c1ccc(O)cc1)c1ccc(OCCN(C)C)cc1)c1ccccc1 | 73.1 µM (active) | – |
| Cc1oc(-c2ccccc2)nc1CCOc1ccc(C[C@H](Nc2ccccc2C(=O)c2ccccc2)C(=O)O)cc1 | – | inactive |
| O=C(O)Cc1cc(I)c(Oc2cc(I)c(O)c(I)c2)c(I)c1 | – | inactive |

system: not listed separately; assay: CCTE_Harrill_HTTr_Viability_PRF_DMEM_24hr: (Pilot) CCTE's 24-hour Cell Viability Assessment for the High-Throughput Transcriptomics (HTTr) Platform, in MCF-7 cells cultured in phenol red-free DMEM + 10% charcoal-stripped fetal bovine serum, Harrill Lab (AID 2283980)
Outline: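 Propidium iodide exclusion imaged at 24 h after dosing scores viability; cells were MCF-7 grown in phenol red-free DMEM plus 10% charcoal-stripped serum, tested in eight concentrations, fitted in both directions against DMSO.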

| Compound | AC50 | outcome |
| --- | --- | --- |
| CCC(=C(c1ccc(O)cc1)c1ccc(OCCN(C)C)cc1)c1ccccc1 | 63.6 µM (active) | – |
| Cc1oc(-c2ccccc2)nc1CCOc1ccc(C[C@H](Nc2ccccc2C(=O)c2ccccc2)C(=O)O)cc1 | – | inactive |
| O=C(O)Cc1cc(I)c(Oc2cc(I)c(O)c(I)c2)c(I)c1 | – | inactive |

system: not listed separately; assay: CCTE_Harrill_HTTr_Apoptosis_DMEM_6hr: (Pilot) CCTE's 6-hour Apoptosis Assessment for the High-Throughput Transcriptomics (HTTr) Platform, in MCF-7 cells cultured in DMEM + 10% fetal bovine serum, Harrill Lab (AID 2283981)
Outline: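 MCF-7 cells grown in DMEM + 10% FBS were exposed for 6 hours to an eight-point dilution series. CellEvent Caspase 3/7 Green signal was imaged; activity fitted bidirectionally against DMSO.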

| Compound | AC50 | outcome |
| --- | --- | --- |
| CCC(=C(c1ccc(O)cc1)c1ccc(OCCN(C)C)cc1)c1ccccc1 | 81.2 µM (active) | – |
| Cc1oc(-c2ccccc2)nc1CCOc1ccc(C[C@H](Nc2ccccc2C(=O)c2ccccc2)C(=O)O)cc1 | – | inactive |
| O=C(O)Cc1cc(I)c(Oc2cc(I)c(O)c(I)c2)c(I)c1 | – | inactive |

system: not listed separately; assay: CCTE_Harrill_HTTr_Apoptosis_DMEM_12hr: (Pilot) CCTE's 12-hour Apoptosis Assessment for the High-Throughput Transcriptomics (HTTr) Platform, in MCF-7 cells cultured in DMEM + 10% fetal bovine serum, Harrill Lab (AID 2283982)
Outline: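 Caspase-3/7 activity was measured by high-content imaging (CellEvent Caspase 3/7 Green) after a 12-hour exposure of MCF-7 cells grown in DMEM with 10% FBS. Eight-point concentration series, fitted bidirectionally against vehicle.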

| Compound | AC50 | outcome |
| --- | --- | --- |
| CCC(=C(c1ccc(O)cc1)c1ccc(OCCN(C)C)cc1)c1ccccc1 | 84 µM (active) | – |
| Cc1oc(-c2ccccc2)nc1CCOc1ccc(C[C@H](Nc2ccccc2C(=O)c2ccccc2)C(=O)O)cc1 | – | inactive |
| O=C(O)Cc1cc(I)c(Oc2cc(I)c(O)c(I)c2)c(I)c1 | – | inactive |

system: not listed separately; assay: CCTE_Harrill_HTTr_Apoptosis_DMEM_24hr: (Pilot) CCTE's 24-hour Apoptosis Assessment for the High-Throughput Transcriptomics (HTTr) Platform, in MCF-7 cells cultured in DMEM + 10% fetal bovine serum, Harrill Lab (AID 2283983)
Outline: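 Caspase-3/7 activity read by high-content imaging (CellEvent Green reagent) 24 h after dosing. MCF-7 cells grown in DMEM with 10% FBS received an eight-point concentration series; fits were bidirectional versus DMSO.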

| Compound | AC50 | outcome |
| --- | --- | --- |
| CCC(=C(c1ccc(O)cc1)c1ccc(OCCN(C)C)cc1)c1ccccc1 | 82.6 µM (active) | – |
| Cc1oc(-c2ccccc2)nc1CCOc1ccc(C[C@H](Nc2ccccc2C(=O)c2ccccc2)C(=O)O)cc1 | – | inactive |
| O=C(O)Cc1cc(I)c(Oc2cc(I)c(O)c(I)c2)c(I)c1 | – | inactive |

system: not listed separately; assay: CCTE_Harrill_HTTr_Apoptosis_PRF_DMEM_6hr: (Pilot) CCTE's 6-hour Apoptosis Assessment for the High-Throughput Transcriptomics (HTTr) Platform, in MCF-7 cells cultured phenol red-free DMEM + 10% charcoal-stripped fetal bovine serum, Harrill Lab (AID 2283984)
Outline: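 Caspase-3/7 activity (CellEvent Green) read by high-content imaging 6 h after dosing, eight concentrations. Cells: MCF-7, phenol red-free DMEM with 10% charcoal-stripped serum. Curves fit both directions against DMSO.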

| Compound | AC50 | outcome |
| --- | --- | --- |
| CCC(=C(c1ccc(O)cc1)c1ccc(OCCN(C)C)cc1)c1ccccc1 | 76.1 µM (active) | – |
| Cc1oc(-c2ccccc2)nc1CCOc1ccc(C[C@H](Nc2ccccc2C(=O)c2ccccc2)C(=O)O)cc1 | – | inactive |
| O=C(O)Cc1cc(I)c(Oc2cc(I)c(O)c(I)c2)c(I)c1 | – | inactive |

system: not listed separately; assay: CCTE_Harrill_HTTr_Apoptosis_PRF_DMEM_24hr: (Pilot) CCTE's 24-hour Apoptosis Assessment for the High-Throughput Transcriptomics (HTTr) Platform, in MCF-7 cells cultured in phenol red-free DMEM + 10% charcoal-stripped fetal bovine serum, Harrill Lab (AID 2283986)
Outline: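 Eight concentrations tested for 24 h on MCF-7 grown in charcoal-stripped serum, phenol red-free DMEM. High content imaging of CellEvent Caspase 3/7 Green signal gives apoptosis read-out, fitted both ways relative to DMSO.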

| Compound | AC50 | outcome |
| --- | --- | --- |
| CCC(=C(c1ccc(O)cc1)c1ccc(OCCN(C)C)cc1)c1ccccc1 | 80.8 µM (active) | – |
| Cc1oc(-c2ccccc2)nc1CCOc1ccc(C[C@H](Nc2ccccc2C(=O)c2ccccc2)C(=O)O)cc1 | – | inactive |
| O=C(O)Cc1cc(I)c(Oc2cc(I)c(O)c(I)c2)c(I)c1 | – | inactive |

system: DIO1 (gene 1733); assay: CCTE_GLTED_hDIO1: CCTE's human Deiodinase 1 (DIO1) Inhibition Assay, Great Lakes Toxicology and Ecology Division (GLTED) Lab (AID 2283987; active means hit-call score of the fitted dose curve at least 0.9, where 1 is the maximum;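 further: isolated human DIO1 enzyme in a cell-free setup rather than cells; enzyme activity read as free iodide liberated from substrate via Sandell-Kolthoff colorimetry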)
Outline: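 Steps: human DIO1 enzyme plus test chemical, 3 h incubation; free iodide then quantified in a second Sandell-Kolthoff step by absorbance. DMSO served as negative control and baseline.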

| Compound | AC50 |
| --- | --- |
| O=c1c(-c2ccc(O)cc2)coc2cc(O)ccc12 | 17.2 µM (active) |
| NC(=O)N1C(=O)C(C(=O)c2cc(Cl)cs2)c2cc(F)c(Cl)cc21 (configuration not stated) | 37.4 µM (active) |
| CC(C)(C)c1ccc(O)c(C(C)(C)C)c1 | 108 µM (active) |
| CCC(=C(c1ccc(O)cc1)c1ccc(OCCN(C)C)cc1)c1ccccc1 | 46.5 µM (active) |
| Cc1oc(-c2ccccc2)nc1CCOc1ccc(C[C@H](Nc2ccccc2C(=O)c2ccccc2)C(=O)O)cc1 | 72.1 µM (active) |
| ClC1=C(Cl)C(Cl)(Cl)C(Cl)=C1Cl | 78.5 µM (active) |
| CCCCCCCCCCCCc1ccccc1S(=O)(=O)O | 96.3 µM (active) |
| CCCCCCCCCCCCN1CCCC1=O | 159 µM (active) |

target: Nucleoli Translocation, AR (gene 367) (UniProt P10275); assay: UPITT_HCI_U2OS_AR_TIF2_Nucleoli_Antagonist: University of Pittsburgh U2OS Androgen Receptor-Transcriptional Intermediary Factor 2 (AR-TIF2) Antagonism High Content Imaging Assay for Nucleoli Translocation (AID 2283997; active means hit-call score of the fitted dose curve at least 0.9, where 1 is the maximum)
Sequence (P10275 whole entry, looked up): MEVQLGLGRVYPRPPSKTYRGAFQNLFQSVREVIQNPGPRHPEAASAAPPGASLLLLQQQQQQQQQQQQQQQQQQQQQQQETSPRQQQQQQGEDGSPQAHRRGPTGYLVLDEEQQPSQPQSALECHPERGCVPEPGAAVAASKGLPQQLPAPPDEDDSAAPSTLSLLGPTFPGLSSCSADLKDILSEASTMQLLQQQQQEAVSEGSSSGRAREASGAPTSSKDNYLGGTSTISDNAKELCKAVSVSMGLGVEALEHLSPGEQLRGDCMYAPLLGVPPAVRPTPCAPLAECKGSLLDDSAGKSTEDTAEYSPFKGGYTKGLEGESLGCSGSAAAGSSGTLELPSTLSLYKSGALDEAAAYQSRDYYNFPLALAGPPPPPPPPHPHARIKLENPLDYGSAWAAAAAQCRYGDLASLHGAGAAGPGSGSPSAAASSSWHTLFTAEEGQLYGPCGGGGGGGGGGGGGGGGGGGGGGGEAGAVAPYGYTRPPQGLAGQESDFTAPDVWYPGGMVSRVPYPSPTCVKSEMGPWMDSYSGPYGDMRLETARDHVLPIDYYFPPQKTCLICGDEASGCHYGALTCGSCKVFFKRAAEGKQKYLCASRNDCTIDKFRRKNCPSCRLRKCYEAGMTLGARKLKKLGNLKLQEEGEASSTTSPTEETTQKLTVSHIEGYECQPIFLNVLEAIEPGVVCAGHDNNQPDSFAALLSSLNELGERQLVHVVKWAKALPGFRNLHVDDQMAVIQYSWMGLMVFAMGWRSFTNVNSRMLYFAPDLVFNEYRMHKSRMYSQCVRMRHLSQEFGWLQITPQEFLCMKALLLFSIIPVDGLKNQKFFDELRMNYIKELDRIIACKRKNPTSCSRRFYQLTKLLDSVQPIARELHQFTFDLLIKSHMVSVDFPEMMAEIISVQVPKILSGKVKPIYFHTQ
Outline: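 An antagonist-mode imaging screen: engineered U2OS (AR-RFP, TIF2-GFP) exposed to 20 uM compound, 0.2% DMSO. Activity reflects nucleolar red fluorescence change relative to DHT baseline.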

| Compound | AC50 | outcome |
| --- | --- | --- |
| Nc1cccc2c(N)cccc12 | 33.3 µM (active) | – |
| O=c1c(-c2ccc(O)cc2)coc2cc(O)ccc12 | – | inactive |
| NC(=O)N1C(=O)C(C(=O)c2cc(Cl)cs2)c2cc(F)c(Cl)cc21 (configuration not stated) | – | inactive |
| c1ccc2c(c1)ccc1ccccc12 | 33.7 µM (active) | – |
| COc1cc(CCC(=O)CC(=O)CCc2ccc(O)c(OC)c2)ccc1O | 26.6 µM (active) | – |
| CCC(=C(c1ccc(O)cc1)c1ccc(OCCN(C)C)cc1)c1ccccc1 | – | inactive |
| Oc1cc2ccccc2c2ccccc12 | 3.25 µM (active) | – |
| CCCCC[C@H](O)CC(=O)CCc1ccc(O)c(OC)c1 | – | inactive |
| Cc1oc(-c2ccccc2)nc1CCOc1ccc(C[C@H](Nc2ccccc2C(=O)c2ccccc2)C(=O)O)cc1 | 67.6 µM (active) | – |
| CCCCCCCCCCCCc1ccccc1S(=O)(=O)O | 83 µM (active) | – |
| N#C[C@@H]1CC(F)(F)CN1C(=O)CNC1CC2CCC(C1)N2c1ncccn1 (some centres not stated) | – | inactive |
| O=C(/C=C/c1ccc(O)cc1)CC(=O)/C=C/c1ccc(O)cc1 | 16.3 µM (active) | – |
| CC[C@H](c1ccc(O)cc1)[C@@H](CC)c1ccc(O)cc1 | 50 µM (active) | – |
| Cc1cc(CCN2CCN(c3nsc4ccccc34)CC2)cc2c1NC(=O)CC2(C)C | 50 µM (active) | – |
| CCCOc1sc(C(=O)N2CCC(c3cc(CN)ccc3F)CC2)c(C)c1Br | – | inactive |
| CC(=O)CC(C)(C)O | – | inactive |
